Screening data (PubChem)
Nrf2 ARE act: qHTS of Nrf2 Activators; 410,000 tested, 0.31% active; Potency, µM (titrated, usually from 46.1 µM), actives largely listed as activators; AREc32 ARE-luciferase reporter (MCF7-derived line), luminescence, 24 h; AID 624171, 2012; also: nearly all actives have a fitted effect of over 65% in size
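AREc32_Fluc, 1000 cells/well, OPTI-MEM + 5% FBS, o/n 37 deg C 5% CO2; 23 nL cpd by pin tool, 24 hr; Steady-Glo 30 min RT, luminescence.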
Nrf2 inh: Nrf2 qHTS screen for inhibitors; A549 ARE-Fluc reporter, luciferase luminescence, 18-24 h; Potency, µM (series often up to 46 µM), usual class: inhibitors; 360,000 tested, 2.1% active; also: nearly all actives have a fitted effect of over 60% in size
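Nrf2 function is reported as luminescence of an ARE-controlled luciferase in A549 cells. Compounds were tested at several concentrations, and a CellTiter-Fluor read on the same wells flagged cytotoxicity.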
ELG1 DNA repair: qHTS screen for small molecules that inhibit ELG1-dependent DNA repair in human embryonic kidney (HEK293T) cells expressing luciferase-tagged ELG1. 330,000 tested, 2.3% active. Potency, µM (series often up to 46.1 µM), most hits filed as inhibitors. HEK293T ELG1-luciferase reporter, luminescence, 16 h; DNA damage induced by 5-fluorouridine; also: nearly all actives have a fitted effect of over 55% in size
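Step one: seed 2,000 cells per well. Step two: pin-transfer compound or DMSO alongside 5-fluorouridine. Step three: incubate 16 hr, 37 °C, 5% CO2. Step four: add ONE-Glo, wait 30 min, read luminescence.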
A549 tox: Nrf2 qHTS screen for inhibitors: counterscreen for cytotoxicity. A549 ARE-Fluc cells, CellTiter-Fluor viability, 18-24 h. Potency, µM (titrated, usually from 46 µM), usual class: inhibitors. 390,000 tested, 0.16% active
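A549 ARE_Fluc cells in 5% FBS OPTI-MEM were exposed to compounds in concentration-response for 18-24 h at 37 deg C. Viability was read by CellTiter-Fluor fluorescence (Ex 405/Em 525) after 30 min, before the luciferase read.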
Hits are given with their value; i = inactive; ? = inconclusive; nt = no result given; [ ] = remark or other dose. A selection: hits, their analogues and other compounds. The true share with any hit is near 3.7%. Calls follow the shape of the dose curve; as a rule, active = well fitted curve in the direction sought with a large enough effect; inconclusive = small, poorly fitted or top-dose-only effect, or another doubt; inactive = no such curve, though single readings can be large; an effect the other way counts as inactive or inconclusive.

SMILES | Nrf2 ARE act | Nrf2 inh | ELG1 DNA repair | A549 tox
Nc1[nH]nc2nc3ccccc3cc12 | i | i | i | i
COc1ccc(CNC(=O)CCc2c(C)nc3cc(-c4ccccc4OC)nn3c2C)cc1 | i | i | i | i
CCN(CC(=O)Nc1ccc(NC(C)=O)cc1)C(=O)CCCc1nc2ccccc2c(=O)[nH]1 | i | i | i | i
COc1ccc2nc(C)cc(Sc3nc4ccccc4s3)c2c1 | ? | ? | 5.2µM | i
Cc1ccc(S(=O)(=O)Nc2ccc(-n3c(C)nc4ccccc4c3=O)cc2)cc1 | i | 18.4µM | i | i
CN1CCN(c2ccc(S(=O)(=O)N3CCOCC3)cc2NC(=O)Cc2ccccc2F)CC1 | i | i | i | i
C=CCNc1nc(N2CCCCC2)c(C#N)c2c1CN(Cc1ccccc1)CC2 | i | i | 23.1µM | i
O=C(/C=C/c1ccc(Cl)c([N+](=O)[O-])c1)Nc1cccc(NC(=O)c2ccco2)c1 | i | i | ? | i
COC(=O)[C@@H](NC(=O)N1CCC(Cc2ccccc2)CC1)C(C)C | i | i | i | i
CSCC[C@H](NC(=O)c1cccc(S(=O)(=O)N2CCCCCC2)c1)c1nc2ccccc2[nH]1 | i | 18µM | 23µM | ?
O=C(/C=C/c1cn(-c2ccccc2)nc1-c1cccnc1)N1CCCC1 | i | i | 13µM | ?
COCC(C)n1c(SCC(=O)NC(=O)NC2CCCC2)nc2ccccc2c1=O (configuration not stated) | i | ? | i | i
COc1ccc(S(=O)(=O)N2CCN(C(=O)c3cc(-c4ccc(Br)cc4)n[nH]3)CC2)cc1OC | i | 20.6µM | 23.1µM | i
Cc1ccc[n+](C(C)C(=O)c2ccc(Cl)cc2)c1 (configuration not stated) | i | i | i | i
O=C(CSc1nnc(COc2ccc(Br)cc2)o1)NC1CCCCC1 | i | i | i | i
COCCN=c1scc(-c2cc(OC)c(OC)c(OC)c2)n1/N=C/c1c(C)[nH]c2ccccc12 | i | ? | 7.3µM | i
Cc1nc2ccc(NC(=O)c3ccc([N+](=O)[O-])cc3[N+](=O)[O-])cc2s1 | i | i | 20.6µM | i
COc1cccc(CN(C)C(=O)CNC(=O)c2sc3ccccc3c2Cl)c1OC | i | 25.9µM | i | i
FC(F)(F)c1cc(C(F)(F)F)c2ccc(N3CCN(c4ccc(Cl)cc4)CC3)nc2n1 | i | i | i | i
COc1ccc(C(=O)Nc2ccc(NS(=O)(=O)c3ccccc3)cc2)cc1OC | i | i | 18.3µM | i
c1ccc(-c2nc(NCc3cccnc3)c3oc4ccccc4c3n2)cc1 | i | ? | 23.1µM | i
COc1ccc(OCc2nn3c(Cn4cnc5ccccc54)nnc3s2)cc1 | i | ? | 23µM | i[1.84 µM]
Clc1cccc(/C=N/N2CCN(Cc3ccccc3)CC2)c1 | i | i | ? | i
COCc1ccc(C(=O)Nc2ccccc2C(=O)NCc2cccnc2)cc1 | i | i | i | i
COc1ccc(C(=O)Nc2ccccc2C(=O)N/N=C/c2ccccn2)cc1OC | i | 9.2µM | ? | i
SMILES | Nrf2 ARE act | Nrf2 inh | ELG1 DNA repair | A549 tox
O=C1Nc2ccc(Br)cc2/C1=C/c1ccc(C(=O)O)cc1 | nt | nt | i | nt
COc1ccc(OC)c(NC(=O)C2CCN(Cc3cnn(-c4ccccc4)c3-n3cccc3)CC2)c1 | i | ? | 23µM | i
O=C(/C=C/c1ccc(Cl)cc1)c1cccnc1 | ? | i | ? | i
CCn1c(=O)c2cc(C(=O)N3CCN(c4cccc(Cl)c4)CC3)sc2c2ccccc21 | i | i | nt | i
CN(C)/N=C/C=C1\CCC/C(=C\c2ccc(F)c(F)c2)C1=O | 18µM | ? | ? | i
CCCN=C1N/C(=C\c2ccco2)C(=O)N1c1ccccc1 | i | i | i | i
CCOC(=O)c1cnc(SCC(=O)Nc2cc(OC)ccc2OC)nc1N | i | 10.3µM | ? | i
O=C(Nc1ccc(N2CCOCC2)c(Cl)c1)C1CCCCC1 | i | i | 21µM | i
CC(=O)OCC(=O)[C@@]12OC(C)(C)O[C@@H]1CC1C3C[C@H](F)C4=CC(=O)C=CC4(C)[C@@]3(F)C(O)CC12C (some centres not stated) | i | ? | i | i
CSCCC(NC(=O)c1cccc(S(=O)(=O)N2CCOCC2)c1)c1nc2ccccc2[nH]1 (configuration not stated) | i | i | i | i
Cn1c(SCC(=O)Nc2ccc3nc(SCC(=O)N4CCCC4)sc3c2)nnc1-c1ccc(N)cc1 | i | ? | 8.2µM | i
CCCc1nc2ccccc2c(=O)n1/N=C/c1ccc(O)cc1 | i | nt | 12µM | i
CC(=O)N/N=C/c1c(C)[nH]n(-c2ccccc2)c1=O | i | 15µM | i | ?
COc1ccc(-c2csc(C(NC(C)=O)c3ccccc3)n2)cc1 (configuration not stated) | i | nt | nt | nt
Cc1cc2nn(-c3ccccc3)nc2cc1NC(=O)COc1ccc(Cl)cc1 | i | i | nt | i
O=C(CCCl)N1CCN(c2nc(-c3ccccc3)cs2)CC1 | i | i | ? | i
COc1ccc(-c2nc(Cn3c(SCc4ccccc4F)nc4cccnc43)c(C)o2)cc1 | i | ? | nt | i
Cc1cccc(C(=O)NC2CC3CCCC(C2)N3S(=O)(=O)c2ccccc2)c1 (configuration not stated) | i | ? | 23.1µM | ?
O=C(Nc1ccc(S(=O)(=O)N2CCCCC2)cc1)c1ccc(CN2CCc3ccccc3C2)cc1 | i | 0.33µM | i | i
COCCn1c(C)cc(C(=O)COC(=O)c2[nH]c(C)c(C(C)=O)c2C)c1C | i | 23µM | ? | i
Cc1cc(C)n(-c2nc(NCC(C)O)c3c4c(sc3n2)CCCC4)n1 (configuration not stated) | i | nt | 16.4µM | i
CCOC(=O)c1ccc(NS(=O)(=O)c2cc(-c3onc(C)c3C)ccc2C)cc1 | i | 21µM | nt | i
O=C(/C=C/c1c(F)cccc1Cl)N1CCOCC1 | i | ? | ? | i
Cc1nn(Cc2ccc(Cl)cc2Cl)c(C)c1NC(=O)CCl | ? | i | 15µM | i
O=C(CN(CCc1ccccc1)S(=O)(=O)c1ccccc1)NCc1ccc(Cl)cc1 | i | 20.6µM | nt | i
SMILES | Nrf2 ARE act | Nrf2 inh | ELG1 DNA repair | A549 tox
CC(=O)c1[nH]c(C)c(C(=O)N2CCCC(Nc3ccc(C(C)C)cc3)C2)c1C (configuration not stated) | i | 15µM | i | ?
O=C(OCC1CCCO1)c1ccc2c(c1)N(Cc1cccc(Cl)c1)C(=O)c1ccccc1S2(=O)=O (configuration not stated) | i | ? | nt | i
CCC(C)n1c(=N)c(S(=O)(=O)c2ccccc2)cc2c(=O)n3ccccc3nc21 (configuration not stated) | i | i | nt | i
COc1ccc(/C=C/c2cccc[n+]2C)c(O)c1 | i | i | i | ?
CC(=O)c1ccc(Nc2nc(N3CCOCC3)nc(N3CCOCC3)n2)cc1 | i | ? | i | i
COc1ccc(OC)c(-c2csc(NC(=O)CSCc3c(C)noc3C)n2)c1 | i | ? | ? | i
